Results reported in PubChem BioAssay (NCATS).
Records with an inconclusive call do not appear. Unmarked numbers belong to inactive results. Activity calls are given as the source filed them. The call rests on the fitted dose curve; in most records, active means well fitted inhibition curve with a large enough effect; inconclusive means small, poorly fitted or top-dose-only effect; inactive means flat fitted curve, though single readings scatter.

molecular target: Glutathione peroxidase 1 (Homo sapiens) (UniProt P07203); assay: Primary qHTS Assay for Inhibitors of Recombinant Selenoprotein Glutathione Peroxidase 1 (GPX1) (AID 1845191); conditions: recombinant GPX1, GR-coupled NADPH fluorescence, 15 min; series mostly up to 48.8 µM; activity, negative = inhibition: at the top concentration; further: nearly all actives have a fitted effect of over 65% in size
Sequence (P07203 whole entry, looked up): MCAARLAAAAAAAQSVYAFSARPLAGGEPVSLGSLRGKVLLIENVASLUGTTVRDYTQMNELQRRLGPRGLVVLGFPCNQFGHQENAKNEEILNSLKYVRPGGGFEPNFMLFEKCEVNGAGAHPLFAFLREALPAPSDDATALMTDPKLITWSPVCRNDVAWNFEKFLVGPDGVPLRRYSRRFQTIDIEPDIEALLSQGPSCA
Excerpt: Assay Provider: Elias S.J. Arner MD PhD.
Department of Medical Biochemistry and Biophysics
Karolinska Institutet, Solna, Stockholm, Sweden
Selenoprotein glutathione peroxidases (GPX), like the ubiquitously expressed GPX1 and the ferroptosis modulator GPX4, enact their antioxidant activities by reducing hydroperoxides using glutathione. […] GPX1 and GPX4 inhibitors have thus shown promise as anti-cancer agents. Existing inhibitors are often promiscuous, or modulate GPX activity only indirectly, so novel direct inhibitors identified through screening against GPX1 and GPX4 could be valuable. Here, we developed optimized glutathione reductase (GR)-coupled GPX assays for the biochemical high-throughput screen (HTS) of almost 12,000 compounds with known mechanisms of action. Initial hits were triaged using a GR counter-screen, assessed for isoform specificity using a separate GPX2 assay, and were assessed for general selenocysteine-targeting activity using a thioredoxin reductase (TXNRD1) assay. With this suite of assays, we identified novel GPX1/GPX2- and GPX4-specific inhibitors and can here present a validated pipeline for future discovery research for selenoprotein-targeting agents.
SEQUENCE No. (e.g., 1, 2, 3, etc.); […] (e.g., Cells, Incubation, Reagent, etc.); VALUE; DESCRIPTION.
1; Reagent 1; 3 uL; GPx1 enzyme or no enzyme control in 1536-well, black, solid Greiner assay plate.
2; Compound; 25 nL; Kalypsis pin tool (Wako USA) equipped with a 1536-well pin head.
3; Incubation; 30 min; room temperature.
4; Reagent 2; 1 uL; 10 nM GPX1, 1 mM GSH, 0.5 mM CHP, 0.5 mM NADPH, 100 nM GR, 0.01% BSA substrate
5; Detection; Fluorescence; ViewLux microplate reader, excitation 340 nm and emission 450 nm.
6; Incubation; 15 min; room temperature.
7; Detection; Fluorescence; ViewLux microplate reader, excitation 340 nm and emission 450 nm.
NOTES (numbers refer to Sequence numbers above)
1. 3 uL of 16.66 nM GPX1 and 0.016% BSA in assay buffer (50 mM Tris-HCl, 2 mM EDTA (pH 7.5), 150 mM NaCl) was added to columns 3-48 of 1536-well assay plates using a BioRAPTR Flying Reagent Dispenser (Let's Go Robotics (LGR), Carlsbad, CA). A no-enzyme control (0.01% BSA in TES assay buffer) was added to columns 1-2.
2. 25 nL of test compounds and DMSO controls were added to each well with a pin tool (Kalypsys).
3. The assay plates were incubated for 30 minutes at room temperature.
4. 1 uL of master mix (500 nM glutathione reductase (GR), 5 mM reduced glutathione (GSH), 2.5 mM NADPH in assay buffer) was added. 1 uL of cumene hydroperoxide (CHP) ([2.5 mM] in 50% EtOH) was then added within 5 minutes to initiate the reaction. Final concentrations were: 10 nM GPX1, 1 mM GSH, 0.5 mM CHP, 0.5 mM NADPH, 100 nM GR, 0.01% BSA.
5. Initial fluorescence readout (t=0) at 340/450 nm was measured using a ViewLux multimodal detector (PerkinElmer, Waltham, MA).
7. Endpoint fluorescence readout (t=15) at 340/450 nm was measured 15 min after room temperature incubation.
On the % scale 0 is the no-effect control and ±100 the full control effect; potency means the concentration at half of the fitted maximal effect.

Structure (SMILES)	activity, negative = inhibition	outcome	Potency
CCC(=O)Oc1ccc2c(c1)CC[C@@H]1[C@H]2CC[C@]2(C)[C@@H](OC(=O)CC)CC[C@@H]12	-13.3%	–	–
COc1ccc(Nc2cc(C)c3cc(NC(=O)c4cc(OC)cc(OC)c4)ccc3n2)cc1	–	inactive	–
CCCC[C@H](C)C[C@H](O)/C=C/[C@H]1[C@H](O)CC(=O)[C@@H]1CCCC/C=C/C(=O)O	–	inactive	–
CO[C@@H]1C[C@H](O[C@H]2[C@H](C)[C@H](O[C@@H]3O[C@@H](C)C[C@@H](N(C)C)[C@H]3OC(C)=O)[C@H](C)C[C@]3(CO3)C(=O)[C@H](C)[C@H](OC(C)=O)[C@H](C)[C@H](C)OC(=O)[C@@H]2C)O[C@H](C)[C@H]1OC(C)=O	1.64%	–	–
CO[C@@H]1[C@@H](OC2OC(C)C(OC3CC(C)(O)C(OC(=O)CC(C)C)C(C)O3)C(N(C)C)C2O)[C@@H](CC=O)C[C@@H](C)C(=O)/C=C\C2O[C@H]2C[C@@H](C)OC(=O)C[C@H]1OC(C)=O (stereo not given in full)	-24.9%	–	–
O=C(c1cccc(Br)c1)N1CCC(N2CCCC2)CC1	-9.02%	–	–
CCCCC(F)(F)C1(O)CCC2C(CC(=O)C2CCCCCCC(=O)O)O1 (stereo not given)	-7.71%	–	–
CO[C@H]1/C=C\O[C@@]2(C)Oc3c(C)c(O)c4c(O)c(c5c(c4c3C2=O)=NC2(CCN(CC(C)C)CC2)N=5)NC(=O)/C(C)=C\C=C/[C@H](C)[C@H](O)[C@@H](C)[C@@H](O)[C@@H](C)[C@H](OC(C)=O)[C@@H]1C	–	inactive	–
NC(N)=NCCC[C@@H](N)C(=O)N[C@@H](CCCN=C(N)N)C(=O)N1CCC[C@H]1C(=O)N1C[C@H](O)C[C@H]1C(=O)NCC(=O)N[C@@H](Cc1cccs1)C(=O)N[C@@H](CO)C(=O)N1Cc2ccccc2C[C@@H]1C(=O)N1[C@H](C(=O)N[C@@H](CCCN=C(N)N)C(=O)O)C[C@@H]2CCCC[C@@H]21	1.83% [at 27.7 µM]	–	–
CC(C)(C)NCC(O)COc1ccccc1C1CCCC1 (stereo not given)	-17%	–	–
CC(=O)NC(C=O)C(O)C(O)[C@H](O)CO (stereo not given in full)	–	inactive	–
CCC(=O)O[C@@H]1[C@@H](C)O[C@@H](O[C@H]2[C@H](N(C)C)[C@@H](O)[C@H](O[C@H]3[C@@H](CC=O)C[C@@H](C)[C@@H](OC(C)=O)/C=C/C=C/C[C@@H](C)OC(=O)C[C@@H](OC(=O)CC)[C@@H]3OC)O[C@@H]2C)C[C@]1(C)OC(C)=O	3.34%	–	–
CCCC(=O)O[C@]1(C(=O)COC(C)=O)CC[C@H]2C3C[C@H](F)C4=CC(=O)C=C[C@]4(C)[C@@]3(F)[C@@H](O)C[C@@]21C (stereo not given in full)	–	inactive	–
CC[C@@]1([C@@H]2O[C@@H]([C@H]3O[C@@](O)(CO)[C@H](C)C[C@@H]3C)C[C@@H]2C)CC[C@H]([C@]2(C)CCC3(C[C@H](O)[C@@H](C)[C@@H]([C@@H](C)[C@@H](OC)[C@H](C)C(=O)O)O3)O2)O1 (stereo not given in full)	–	–	inactive
CCOc1ccc(Cc2cc([C@@]34OC[C@@](CO)(O3)[C@@H](O)[C@H](O)[C@H]4O)ccc2Cl)cc1	–	inactive	–
CC(c1ccc(-c2ccc(CC(=O)O)cn2)cc1)N1CCCCC1 (stereo not given)	–	inactive	–
CCCCC(CC)COC(=O)c1ccc(Nc2nc(Nc3ccc(C(=O)OCC(CC)CCCC)cc3)nc(Nc3ccc(C(=O)OCC(CC)CCCC)cc3)n2)cc1 (stereo not given)	4.21%	–	–
CCCCCCCC/C=C/CCCCCCCC(=O)O	–	inactive	–
O=[N+]([O-])c1ccc(/C=C/c2cccc(CO)n2)o1	–	inactive	–
[2H]C([2H])([2H])C(O)(CCO[C@@H](C)[C@H]1CC[C@H]2/C(=C/C=C3\C[C@@H](O)C[C@H](O)C3=C)CCC[C@]12C)C([2H])([2H])[2H]	–	inactive	–

Structure (SMILES)	activity, negative = inhibition	outcome	Potency
O=C1Cc2ccccc2N1	-9.52%	–	–
CCCCC(C)(O)CC=C[C@H]1[C@H](O)CC(=O)[C@H]1CCCCCCC(=O)OC (stereo not given in full)	3.76%	–	–
CC(=O)c1cc2cccc(OCC(O)CNC(C)C)c2o1 (stereo not given)	–	inactive	–
CCCCC(=O)O[C@]1(C(=O)COC(C)=O)CC[C@H]2[C@@H]3CCC4=CC(=O)C=C[C@]4(C)[C@H]3[C@@H](O)C[C@@]21C	-11.2%	–	–
O=C(O)CCN(O)C(=O)CCCCCCCCC1CC1	-5.84%	–	–
CC(C)=C(C#N)C(=O)N1CCCN(c2cc(NCCC(=O)O)nc(-c3ccccn3)n2)CC1	–	inactive	–
CCCCCCO[C@@H](C)c1cccc(-c2csc(NC(=O)c3cc(Cl)c(/C=C(\C)C(=O)O)c(Cl)c3)n2)c1OC	-20.2%	–	–
[Mn].[O]=[Mn][OH].[O]=[Mn][OH]	–	inactive	–
C[Si](C)(C)O[Si](C)(C)O[Si](C)(C)C	–	inactive [at 98.3 µM]	–
CCCCCCCCCCCCCCCC(=O)OC1C(SC)OC(C(NC(=O)C2CC(CCC)CN2C)C(C)Cl)C(O)C1O (stereo not given)	–	inactive	–
CC[C@H]1OC(=O)[C@H](C)[C@@H](O[C@H]2C[C@@](C)(OC)[C@@H](O)[C@H](C)O2)[C@H](C)[C@@H](O[C@@H]2O[C@H](C)C[C@H](N(C)C)[C@H]2O)C(C)(O)C[C@@H](C)/C(=N\OCOCCOC)[C@H](C)[C@@H](O)[C@]1(C)O (stereo not given in full)	–	–	inactive
COc1ccccc1Nc1nc(-c2sc(NC(C)=O)nc2C)cs1	–	–	20.2 µM (active)
CC[C@H]1OC(=O)C[C@@H](OC(C)=O)[C@H](C)[C@@H](O[C@@H]2O[C@H](C)[C@@H](O[C@H]3C[C@@](C)(O)[C@@H](OC(=O)CC(C)C)[C@H](C)O3)[C@H](N(C)C)[C@H]2O)[C@@H](CC=O)C[C@@H](C)C(=O)/C=C/C(C)=C/[C@@H]1CO[C@@H]1O[C@H](C)[C@@H](O)[C@@H](OC)[C@H]1OC	–	inactive	–
O=C(O)c1ccnc2cc(C(OCCCN3CCCCC3)c3ccccc3Cl)[nH]c12 (stereo not given)	-5.04%	–	–
Clc1ccc(-c2csc(NN=C3CCCC3)n2)cc1	–	inactive	–
CCOC(=O)[C@H](C)C[C@@H](Cc1ccc(-c2ccccc2)cc1)NC(=O)CCC(=O)O	-14.5%	–	–
Cc1ccc2c(c1)-c1nc(-c3ccc(Cl)cc3)cc(-c3coc4ccccc4c3=O)c1CO2	-7.89%	–	–
OC[C@H]1O[C@@H](OC[C@H]2O[C@@H](O[C@@H]3[C@@H](O)[C@H](O)O[C@H](CO)[C@H]3O)[C@H](O)[C@@H](O[C@@H]3O[C@H](CO)[C@@H](O)[C@H](O)[C@H]3O)[C@@H]2O)[C@H](O)[C@@H](O)[C@@H]1O	2.37%	–	–
CO/N=C(/C(=O)N[C@@H]1C(=O)N2C(C(=O)O)=CCS[C@H]12)c1csc(N)n1	–	–	10.1 µM (active)
CC1CC2C3CCC4=CC(=O)C=CC4(C)C3(F)C(O)CC2(C)C1(O)C(=O)COC(=O)c1cccc(S(=O)(=O)O)c1 (stereo not given)	–	inactive	–
